# Tgondii IFNg – blocks Toxoplasma gondii growth in the presence of IFN-gamma | Toxoplasma gondii growth in IFN-gamma-treated host cells; stronger effect = lower value | activity change, negative = inhibition, % (concentration not given with the values) | 3.8% of 69,000 active | AID 1259416; in the data active = activity change below about -70%, passing the limit was not always enough;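 note: host cells are HeLa cells infected with Toxoplasma gondii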
# * = called active by the depositor; ! = repeats disagree. The full list was thinned out, with hits kept by preference.
SMILES,Tgondii IFNg
CCCCCN1CC2CN(C(=O)Cc3ccc(Cl)cc3)CC21 (stereo unspecified),-7
CN1CCO[C@H]2CN(S(=O)(=O)c3cccnc3)C[C@@H]2C1,5
O=C(Nc1ccc(F)cc1F)c1c(O)c2cccnc2n(Cc2ccccc2)c1=O,-22
O=C(NCc1ccco1)c1cc2cccnc2n(Cc2ccccc2)c1=O,-45
O=C1/C(=C/c2ccccc2)C[C@@]2(O)C3Cc4ccc(O)c5c4[C@@]2(CCN3CC2CC2)[C@H]1O5,-76*!
CC1(C)C2CC(=O)[C@]3(C)C(CC[C@@]4(C)[C@H](c5ccoc5)OC(=O)[C@H]5O[C@]543)[C@@]2(C)C(=O)C[C@H]1O (stereo partly specified),6
O=C(CCCN1CCC2(CC1)C(=O)N(Cc1cccc(F)c1)CN2c1ccccc1)c1ccc(F)cc1,-83*!
CC(=O)O[C@H]1C[C@@H](OC(C)=O)C(C)(C)C2C[C@@H](OC(C)=O)[C@]3(C)C(CC[C@@]4(C)[C@H](c5ccoc5)C(=O)[C@H]5O[C@]543)[C@]21C (stereo partly specified),15
O=C(NCc1ccc(Cl)cc1)c1cc2cccnc2n(Cc2ccc(F)cc2)c1=O,-57
CC(=O)Nc1ccc(NC(=O)c2cc3cccnc3n(Cc3ccc(Cl)cc3)c2=O)cc1,61
Cc1nn(C)c(Cl)c1CN1CCC2(CCCNC2)C1 (stereo unspecified),-63
CN(C)C(=O)C1OC2(CCNCC2)c2ccccc21 (stereo unspecified),98
Cc1ccc(NC(=O)c2cc3cccnc3n(Cc3ccccc3)c2=O)cc1C,296
CCN1Cc2ccccc2C2(CCN(c3ccc(C)nn3)CC2)C1,1
CC(NC(=O)c1cc2cccnc2n(Cc2ccc(F)cc2)c1=O)c1ccccc1 (stereo unspecified),-115*
COc1ccc(CN2CC3(CCN(c4ncccn4)C3)C2)cc1,-58
O=C(Nc1ccc2c(c1)OCO2)c1cc2cccnc2n(Cc2ccccc2F)c1=O,159
COc1ccc2c(c1)C1(CCN(C(=O)C3(c4ccccc4)CCCC3)CC1)CC2CC(=O)O (stereo unspecified),-15
Cc1nnc2ccc(-c3cccc(C(F)(F)F)c3)nn12,-80*
Cc1cccc(NC(=O)c2cc3cccnc3n(Cc3ccc(F)cc3)c2=O)c1,26
CCN1CCN(C)C(=O)C12CCN(c1cc(OC)ncn1)CC2,3
C[C@]12CCC(=O)C=C1CCC1C2CC[C@@]2(C)C1CC[C@@H]2O (stereo partly specified),-88*
COc1ccc2n[nH]c(CN3C[C@@H]4[C@H](C3)[C@H]3CC[C@@H]4O3)c2c1,27
CN1C(=O)CN=C(c2ccccc2)c2cc(Cl)ccc21,-2
C[C@@H]1O[C@@H](O[C@H]2C[C@@H](O)[C@]3(CO)C4C(CC[C@]3(O)C2)[C@@]2(O)CC[C@H](C3=CC(=O)OC3)[C@@]2(C)C[C@H]4O)[C@H](O)[C@H](O)[C@H]1O (stereo partly specified),-78*
SMILES,Tgondii IFNg
CC[C@@]1(O)C(=O)OCc2c1cc1n(c2=O)Cc2cc3ccccc3nc2-1,-88*
CC1CC1C(=O)N1C[C@H]2CN(Cc3ccccn3)C[C@@H]2C1 (stereo partly specified),207
CC(C)N1CCO[C@@H]2CN(Cc3nccs3)C[C@@H]21,5
C=CCN1CC[C@@H]2[C@@H]1CCN2Cc1c(C)noc1C,-10
COc1ccc(CNC(=O)c2cc3cccnc3n(Cc3ccc(Cl)cc3)c2=O)cc1,-113*
O=C(Nc1ccc2c(c1)OCO2)c1c(O)c2cccnc2n(Cc2ccccc2)c1=O,113
O=C(O)c1cccnc1CN1CCCCC1c1cccnc1 (stereo unspecified),-7
CCOCCCNC(=O)c1cc2cccnc2n(Cc2ccc(F)cc2)c1=O,-23
O=C(NCCC1=CCCCC1)c1cc2cccnc2n(Cc2ccccc2F)c1=O,29
Cc1ccc(NC(=O)c2c(O)c3cccnc3n(Cc3ccccc3)c2=O)cc1,315
COCCN1CCN(S(C)(=O)=O)Cc2ccc(C)nc21,6
Cn1cc(CN2CCC3(CC2)C(=O)Nc2ccccc23)cn1,-6
CC(C)CN1CCC2(COCc3cnc(N(C)C)nc32)C1 (stereo unspecified),6
Oc1ccc2c3c1O[C@H]1c4[nH]c5c(c4C[C@@]4(O)[C@@H](C2)N(CC2CC2)CC[C@]314)C[C@@]1(O)[C@H]2Cc3ccc(O)c4c3[C@@]1(CCN2CC1CC1)[C@H]5O4,12
C=C1CCC2(O)C3Cc4ccc(O)c5c4C2(CCN3CC2CC2)C1O5 (stereo unspecified),16
O=C(NCc1cc(F)cc(F)c1)c1c(O)c2cccnc2n(Cc2ccccc2)c1=O,-103*
CCOC[C@@H]1CCC[C@]12CN(Cc1c(C)noc1C)CCO2,16
Nc1cncc(-c2cccc3c2CCNC3)c1,5
O=C(Nc1ccc(C(F)(F)F)cc1)c1cc2cccnc2n(Cc2ccccc2)c1=O,40
NC(=O)c1cn(C2OC(CO)[C@H](O)[C@@H]2O)c2ncnc(N)c12 (stereo partly specified),-83*
C[C@]12CCC(=O)C=C1CCC1C2CC[C@@]2(C)C1CC[C@H]2O (stereo partly specified),11
COc1ccccc1[C@@H]1CN(C(=O)Cn2nccc2C)[C@@H]2C3CCN(CC3)[C@@H]21,-5
COC(=O)CN1CN(c2ccccc2)C2(CCN(Cc3ccc4ccccc4c3)CC2)C1=O,-8
O=[N+]([O-])c1ccc(O)c([N+](=O)[O-])c1,-79*!
CCc1nc(C)cc(NCCC23CCCN2CCC3)n1,-3
SMILES,Tgondii IFNg
Cn1cc(N2CCC3(CCN(Cc4ccncc4)C3)C2=O)cn1 (stereo unspecified),-64
O=C(NCCc1cccs1)C1C2CCC1CNC2 (stereo unspecified),52
O=C(Nc1cc(F)ccc1F)c1c(O)c2cccnc2n(Cc2ccccc2)c1=O,164
CNC(=O)[C@H]1C[C@@H]2OCC[C@@H]2N(Cc2ccc3ccccc3n2)C1,8
COCCNC(=O)C[C@@H]1C[C@@H]2CN(Cc3ccncc3)C[C@H]2O1,-43
CC(C)CN1C[C@H]2CN(Cc3ccncc3)C(=O)[C@@H]2C1,5
COc1ccc2c(c1)C1(CCN(C(=O)c3scnc3C)CC1)CC2CC(=O)O (stereo unspecified),-9
COCCN1CCN(Cc2cnn(C)c2)Cc2cccnc21,63
CCC(=O)O[C@H]1CCC2C3CCC4=CC(=O)CC[C@]4(C)C3CC[C@@]21C (stereo partly specified),-84*
COCCn1c(C(=O)O)cc2cc(Cl)ccc21,221
O=C(NCc1ccc(Cl)cc1)c1cc2cccnc2n(Cc2ccccc2)c1=O,-66
Cc1noc(C)c1CN1CC2CNC(C2)C1 (stereo unspecified),0
Fc1cnc(N2CCC3(CC2)CNCc2ccccc23)nc1,-84*
O=C(Nc1ccncc1)C(=O)c1cn(Cc2ccc(Cl)cc2)c2ccccc12,-78*
COc1ccc(C2=NCC(=O)N(Cc3nc(-c4ccccc4)oc3C)c3sccc32)cc1,-95*
c1ccc([C@H]2CN(Cc3ccccn3)[C@@H]3C4CCN(CC4)[C@H]23)cc1,-1
Cc1ccc(CN2CCOC3CNCC[C@@H]32)o1 (stereo partly specified),11
